Screens: PubChem BioAssay, National Center for Advancing Translational Sciences (NCATS)
A selection: hits, their analogues and other compounds. The true share with any hit is near 18%.
Six1-Eya2 inh – blocks human Six1 binding to Eya2; Q15475+O00167; AlphaScreen GST-Six1/His-Eya2 binding, biochemical; stronger effect = lower value; activity change, % (concentration not given with the values); hit rate 0.56% among 360,000; AID 651725; in the data active = activity change below about -65%; inconclusive = mostly about -30% to -63%
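Homogeneous AlphaScreen proximity assay pairing GST-Six1 with His-tagged Eya2 (added as 5X mix: 250 nM and 500 nM) in 50 mM Tris pH 8.0, 300 mM NaCl, 1 mM TCEP. Glutathione donor and nickel acceptor beads; 1 h, 37 °C, dark.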
IL-1B inflam inh – inhibitors of inflammasome signaling (IL-1 beta secretion); THP-1 LPS/ATP IL-1B secretion, AlphaLISA, 16 h; stronger effect = lower value; activity change, % at 57.5 µM; hit rate 4.7% among 360,000; in the data active = activity change below about -50%; inconclusive = mostly about -30% to -49%
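THP-1 cells pretreated 1 hr with compounds (up to 57.5 uM final), then stimulated with LPS (250 ng/mL final) plus ATP (1.25 mM final); secreted IL-1B measured by AlphaLISA after 16 hr, decreased signal indicating inhibition.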
CtBP-E1A blk – inhibitors of CtBP/E1A interaction | AlphaScreen GST-E1A/His-CtBP binding, 1536-well; stronger effect = lower value | activity change, % (test concentration not listed) | hit rate 0.49% among 340,000 | AID 651724; in the data active = activity change below about -65%; inconclusive = mostly about -30% to -63%
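AlphaScreen with 125 nM GST-E1A and 125 nM His-CtBP (5X stocks) in Tris pH 8.0, 300 mM NaCl, BSA, Tween 20, TCEP. Compounds preincubated 2 h at 37 deg C, then glutathione donor/nickel acceptor beads added for 1 h at 37 deg C in dark.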
TDP1 cell CPT – growth inhibition of DT40 Tdp1-/-;hTDP1 cells with camptothecin (screen for TDP1 inhibitors); AID 686979; hit rate 12% among 420,000; Potency, µM (doses to about 46.2 µM), inactives show top-dose activity change, negative = growth inhibition, actives largely listed as inhibitors; chicken DT40 Tdp1-/-;hTDP1 cells + 20 nM CPT, ATP luminescence, 48 h; note: potency is the fitted concentration of half-maximal effect; nearly all actives have a fitted effect of over 55% in size
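Chicken DT40 Tdp1-/- cells stably complemented with human TDP1 were seeded at 400 cells/well in medium containing 20 nM camptothecin, exposed to pin-transferred compounds, and grown at 37 °C for at least 48 hr. Viability was read as ATP luminescence.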
TDP1 cell noCPT – qHTS for Inhibitors of human tyrosyl-DNA phosphodiesterase 1 (TDP1): qHTS in cells in absence of CPT | DT40 Tdp1-/- hTDP1 cells, no CPT, ATP luminescence, 48 h | Potency, µM (titrated, usually from 46.2 µM), for the others: at the top dose activity change, negative = growth inhibition, usual class: inhibitors | hit rate 15% among 420,000 | AID 686978, 2013; note: potency is the fitted concentration of half-maximal effect; nearly all actives have a fitted effect of over 55% in size
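A cellular qHTS used chicken DT40 cells lacking endogenous Tdp1 but carrying stably transfected human TDP1. Compounds were applied without camptothecin, and cell growth kinetics were judged by ATP-dependent luminescence after ≥48 hr.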
TDP1 inh – blocks human tyrosyl-DNA phosphodiesterase 1; Q9NUW8; recombinant TDP1, AlphaScreen DNA substrate cleavage; Potency, µM (doses to about 130 µM), for inactives: at the top dose activity change, negative = inhibition, most hits filed as inhibitors; hit rate 0.28% among 350,000; note: potency is the fitted concentration of half-maximal effect; nearly all actives have a fitted effect of over 40% in size
Target sequence (Q9NUW8 whole entry, looked up): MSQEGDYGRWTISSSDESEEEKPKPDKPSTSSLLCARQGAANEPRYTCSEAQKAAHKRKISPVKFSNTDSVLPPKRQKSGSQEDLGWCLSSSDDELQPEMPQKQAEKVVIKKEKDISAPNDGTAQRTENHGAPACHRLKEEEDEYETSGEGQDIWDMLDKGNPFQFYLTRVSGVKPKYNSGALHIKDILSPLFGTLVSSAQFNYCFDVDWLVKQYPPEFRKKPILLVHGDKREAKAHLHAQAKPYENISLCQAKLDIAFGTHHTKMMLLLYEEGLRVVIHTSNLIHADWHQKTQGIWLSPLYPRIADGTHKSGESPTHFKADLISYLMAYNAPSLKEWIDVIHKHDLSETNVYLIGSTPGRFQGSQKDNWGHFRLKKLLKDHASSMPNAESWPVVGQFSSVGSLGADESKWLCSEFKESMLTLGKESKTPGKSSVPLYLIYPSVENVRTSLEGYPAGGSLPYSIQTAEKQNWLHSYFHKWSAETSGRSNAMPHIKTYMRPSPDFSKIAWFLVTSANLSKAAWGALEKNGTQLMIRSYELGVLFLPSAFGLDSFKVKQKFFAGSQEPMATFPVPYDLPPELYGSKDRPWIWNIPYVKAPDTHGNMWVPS
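Recombinant E. coli-expressed Tdp1 (1 nM) preincubated with compound 15 min at RT, then 5'-biotin/3'-phosphotyrosine-FITC DNA substrate (15 nM) added for 5 min. AlphaScreen beads (10 ug/ml) added, 10 min RT; tyrosine-FITC cleavage read as signal loss.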
* hit, by the source's call; ? = inconclusive; · = no result shown; [ ] = remark or other dose. Unless noted, calls come from the whole dose curve; as a rule, active = well fitted curve in the direction sought with a large enough effect; inconclusive = small, poorly fitted or top-dose-only effect, or another doubt; inactive = no such curve, though single readings can be large; an effect the other way counts as inactive or inconclusive. % is set by controls: 0 for no effect and ±100 for the full control effect.

SMILES | Six1-Eya2 inh | IL-1B inflam inh | CtBP-E1A blk | TDP1 cell CPT | TDP1 cell noCPT | TDP1 inh
CNC(=O)c1ccc(CSc2nc3ccncc3n2Cc2ccc(C)cc2)cc1 | · | · | · | ? | ? | 5%
Cc1cccc(NC(=O)C2C(c3ccccc3)C2(Cl)Cl)c1 (stereo not drawn) | 8 | 0 | 7 | ? | 13µM* | -4%
COc1ccc(C(CCNCc2ccccc2)c2ccc(F)cc2)cc1 (stereo not drawn) | 16 | -6 | 1 | ? | ? | 5%
Cc1cc(CNC(=O)[C@H](C)[C@@H]2C[C@@]2(C)[C@@H](NC(=O)OCc2ccccc2)c2ccccc2)nn1C | 12 | -10 | -4 | 23µM* | ? | -8%
CCOc1cc2c(cc1OCC)C(c1ccc(OC)cc1)N(c1ccccc1)C(=O)C2 (stereo not drawn) | 1 | -1 | -9 | -4% | 9% | 3%
O=C(OCC(=O)N(Cc1ccccc1)Cc1ccccc1)c1cccc(O)c1 | 0 | 2 | 0 | ? | ? | -1%[56.1 µM]
COc1ccccc1CNC(=O)c1cnn(-c2ccc(F)cc2F)c1C1CCN(C(=O)OC(C)(C)C)CC1 | · | · | · | 16µM* | ? | 6%
CCOCCOC(=O)C1=C(C)NC(=O)NC1c1cc2c(cc1Br)OCO2 (stereo not drawn) | 5 | -17 | 2 | -3% | 7% | 3%
COc1ccc(N2CCN(C(=O)c3cc4c(s3)-c3ccccc3OC4)CC2)cc1 | -10 | -10 | -24 | -3% | -20% | 2%
O=C(CSc1nnc(CNc2ccc(F)cc2)n1Cc1ccccc1)NCc1ccccc1 | -7 | 19 | -8 | -20% | ? | 5%
Cc1csc(NC(=O)C2CCN(S(=O)(=O)c3ccccc3F)CC2)n1 | -3 | 12 | 1 | ? | 26µM* | 3%
CC(C)(C)NC(=O)Nc1ccc(Cn2cc(C(F)(F)F)ccc2=O)cc1 | 8 | 14 | 3 | 21µM* | ? | 0%
Cc1ccnc(NC(=O)CCC(=O)N(CC(=O)NC2CCCCC2)c2ccc3c(c2)OCO3)c1 | 9 | -5 | 0 | -11% | -22% | -1%
COc1cc2[nH]c(=O)n(CCCCCC(=O)NCCc3ccccc3)c(=O)c2cc1OC | · | · | · | -16% | -14% | 3%
CCN(CC)S(=O)(=O)c1ccc(S(=O)(=O)N2CCCC2)cc1 | -2 | 2 | · | 0% | -8% | 6%
CCCOc1ccc(N/C=C/C(=O)c2cc(OC)c(OC)c(OC)c2)cc1 | -1 | -8 | · | ? | 23µM* | ·
CC(C)Oc1ccc(CCNC(=O)C2CCC(=O)N(C3CCCCCC3)C2)cc1 (stereo not drawn) | 2 | 44 | 3 | ? | 2% | 4%
Cc1cc(C)c2cc(C(=O)N3CCC(N4CCCCC4)CC3)[nH]c2c1 | -3 | -11 | -1 | -16% | -1% | 2%
CCc1ccc(C(=O)NNC(=O)c2ccc3c(=O)n4c(nc3c2)CCC4)cc1 | -18 | 4 | -14 | -20% | -15% | 2%
CC(Oc1ccc(Br)cc1)c1nc2c3ccccc3nc(=S)n2[nH]1 (stereo not drawn) | 14 | 14 | 0 | ? | 15µM* | 9%
O=C(CSc1nc2ccccc2n1Cc1ccccc1F)NCc1ccccc1 | · | · | · | ? | 16µM* | 6%
Cn1c(=O)cc2c3c(c(N4CCCCC4)ccc31)C(=O)c1ccccc1-2 | ? | -13 | · | ? | 10µM* | 10%
Cc1cccc(Cn2c(C)c(C)c3cc(C(=O)NCc4ccc(C)o4)ccc32)c1 | · | · | · | ? | ? | 8%
CC1(c2ccc(Cl)c(Cl)c2)NC(=S)N2C1NC(=S)N2c1ccccc1 (stereo not drawn) | -14 | -73* | -9 | -22% | ? | 4%
COc1cccc(-c2cc(C(=O)N/N=C/c3cccc(OC)c3OC)c3ccccc3n2)c1 | -28 | -13 | -4 | 21µM* | 4.6µM* | ·
SMILES | Six1-Eya2 inh | IL-1B inflam inh | CtBP-E1A blk | TDP1 cell CPT | TDP1 cell noCPT | TDP1 inh
C#Cc1ccc([C@H]2C=C(C(=O)NCc3nc4ccccc4[nH]3)O[C@@H](OCC)[C@@H]2CCCO)cc1 | -7 | ? | -3 | ? | ? | ·
COc1ccc(CNCCC(c2ccc(F)cc2)c2ccc(OC)cc2)cc1 (stereo not drawn) | 6 | · | 4 | 12µM* | 10µM* | 3%
COc1ccc(Cl)cc1NC(=O)c1cc2ccccn2n1 | · | · | · | -27% | ? | 8%
Cc1nc2ccc(F)cc2cc1C(=O)Nc1ccc(Cl)c(Cl)c1 | 5 | 17 | 3 | ? | ? | 3%
CN(CCc1ccccn1)C(=O)c1cccnc1Oc1ccccc1 | 9 | -7 | · | 1% | 9% | ·
O=c1[nH]c(-c2ccccn2)nc2sc(-c3ccccc3)cc12 | ? | -102* | 0 | 2.3µM* | 2.1µM* | -5%
CCc1nc2ccc(C(=O)N3CCN(S(=O)(=O)CC)CC3)cn2c1N(C=O)Cc1ccc(OC)cc1 | 6 | 20 | 10 | -24% | -8% | ·
Cc1cccc(N2CCN(S(=O)(=O)c3c(C(=O)N4CCC(C)CC4)c(C)n(C)c3C)CC2)c1C | · | · | · | -114% | 23µM* | 9%
Cc1ccccc1NCc1ccc(O)c2ncccc12 | -91* | 45 | -95* | 2.6µM* | 5.2µM* | 9%
O=C(NCc1nc2ccccc2[nH]1)C1=C[C@H](c2ccc(Br)cc2)C[C@H](OCc2ccc(CO)cc2)O1 | -15 | -23 | -2 | ? | ? | 5%
COc1ccc(CNC(=O)C(c2ccco2)N(C(=O)c2csnn2)c2cccc(C)c2C)cc1 (stereo not drawn) | 0 | -9 | -1 | ? | 23µM* | 2%
CNS(=O)(=O)c1cccc(C(=O)OCC(=O)NC(C)CCc2ccccc2)c1 (stereo not drawn) | -1 | 15 | · | -8% | -19% | ·
CCCCc1ccc(NC(=O)CSc2nc3ncccc3[nH]2)cc1 | 1 | -6 | · | 2.6µM* | 1.2µM* | 0%
CC(C)c1ccc2nc(N)sc2c1 | -1 | 2 | -1 | 20% | 26µM* | 4%
CCc1ccc([C@H]2[C@@H]3C(=O)C[C@@H]4C(=O)N(c5ccccc5)C(=O)[C@@H]4[C@@H]3CN2S(=O)(=O)c2ccc(C)cc2)cc1 | -2 | 59 | -1 | -7% | -1% | ·
COc1cc(OC)cc(-n2nnc(-c3nc(-c4ccccc4Cl)no3)c2N)c1 | · | · | · | ? | ? | -13%
O=C(/C=C/c1ccccc1[N+](=O)[O-])OCC(=O)N1CCN(c2ccccc2)CC1 | -2 | 3 | 0 | 21µM* | ? | ·
CCN(CC(=O)NCc1ccc(Cl)cc1)C(=O)c1cccc(S(=O)(=O)Nc2ccc(OC)cc2)c1 | 1 | -8 | -5 | ? | 10µM* | 0%
COc1cccc(NC(=O)CN(C)C(=O)c2ccc(COc3ccccc3)cc2)c1 | -7 | 9 | 0 | ? | 16µM* | -17%[0.505 µM]
CC1(C)S[C@@H]2[C@H](NC(=O)[C@H](N)c3ccccc3)C(=O)N2[C@H]1C(=O)OCOC(=O)[C@@H]1N2C(=O)C[C@H]2S(=O)(=O)C1(C)C | · | · | · | 7% | 1% | ·
